Screening results as filed in PubChem.
LASV entry inh: qHTS for Inhibitors of binding or entry into cells for Lassa Virus | Lassa virus pseudotype entry inhibition, cell reporter | Potency, µM (top dose mostly 37.9 µM), actives largely listed as inhibitors | AID 540256, 2011 | 300,000 tested, 1.2% active; calls by dose curve; tested in HEK293 cells; further: nearly all actives have a fitted effect of over 50% in size
Shiga toxin inh: A qHTS for Small Molecule Inhibitors of Shiga Toxin | 290,000 tested, 9.2% active | inhibition, % at 38.7 µM | Vero cells, Shiga toxin protein synthesis inhibition reporter | AID 2315, 2010; in the data active means inhibition mostly above about 28%, no sharp cut-off; inactive means mostly below about 43%
Marburg entry inh: qHTS for inhibitors of binding or entry into cells for Marburg Virus. 300,000 tested, 1.8% active. Potency, µM (titrated, usually from 37.8 µM), actives largely listed as inhibitors. AID 540276, 2011. Marburg virus pseudotyped entry inhibition, cell reporter; calls by dose curve; tested in HEK293 cells
HCV inhibitor: qHTS Assay for Inhibitors of Hepatitis C Virus (HCV). Potency, µM (top dose mostly 41.8 µM), actives largely listed as inhibitors. 340,000 tested, 3.4% active. Huh7.5.1 HCVcc-Cre infection, luciferase reporter, 44 h; active means well fitted inhibition curve with a large enough effect; inconclusive means small, poorly fitted or top-dose-only effect, or another doubt; inactive means no such curve, though single readings can be large or run the other way
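Seed cells (1,000/well) for 4 h; treat with compound and infect with HCVcc-Cre, moi about 0.5. Incubate 44 h, then detect luciferase activity.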
FMDV inh: High Throughput Screening for Foot and Mouth Disease Virus Antivirals. Potency, µM (highest dose often 57.9 µM), usual class: inhibitors. 410,000 tested, 1.2% active. AID 1159524, 2015. FMDV antiviral cell-based qHTS; calls by dose curve; tested in HEK293T cells; further: read-out not given here; nearly all actives have a fitted effect of over 45% in size
CHX counter: Cycloheximide Counterscreen for Small Molecule Inhibitors of Shiga Toxin | AID 2314, 2010 | cell reporter, cycloheximide protein synthesis inhibition counterscreen | 300,000 tested, 12% active | max response, %; in the data active means max response mostly above about 13%, no sharp cut-off; inactive means mostly below about 14%; further: read at 38.3 µM for the half of the compounds with a filed dose
Hits are given with their value. Hits are enriched below; roughly 13% of the tested compounds scored in any of these assays.

Results for Cn1ccc(C(=O)OCC(=O)c2ccccc2)n1 ?
LASV entry inh: inactive; Shiga toxin inh: inactive; Marburg entry inh: inactive; HCV inhibitor: inactive; FMDV inh: inactive; CHX counter: 16.9

What do the screens show for `COc1ccc(N2CCN(C(=S)Nc3cccc(C)c3)CC2)cc1`?
LASV entry inh: inactive; Shiga toxin inh: inactive; Marburg entry inh: inactive; HCV inhibitor: inactive; CHX counter: inactive

Results for CCCCCCC(=O)N(O)C1CC(=O)N(c2ccc(Br)cc2)C1=O (configuration not stated) ?
LASV entry inh: inactive; Shiga toxin inh: inactive; Marburg entry inh: inactive; HCV inhibitor: inactive; FMDV inh: inactive; CHX counter: inactive

How did COC(=O)Nc1nnc(-c2ccco2)s1 do in these assays?
LASV entry inh: inactive; Shiga toxin inh: inactive; Marburg entry inh: inactive; HCV inhibitor: inactive; FMDV inh: inactive; CHX counter: 11.7

Results for O=C(O)C1(c2ccccc2)CCN(S(=O)(=O)c2ccc(Cl)s2)CC1 ?
Shiga toxin inh: inactive; HCV inhibitor: inactive; FMDV inh: inconclusive; CHX counter: inactive

Results for Cc1ccc(C(=O)/C=C\C(=O)c2ccc(C)cc2)cc1 ?
LASV entry inh: inactive; Shiga toxin inh: inactive; Marburg entry inh: inactive; HCV inhibitor: inactive; FMDV inh: inactive; CHX counter: inactive

How did CCOc1ccc(NC(=O)N(Cc2cn(CC)c3ccccc23)C2CCCCCC2)cc1 do in these assays?
LASV entry inh: inconclusive; Shiga toxin inh: 72; Marburg entry inh: inconclusive; FMDV inh: inactive; CHX counter: 33

Results for COc1ccc(NC(=O)c2c(NCc3cccs3)sc3c2CCC(C)C3)c(OC)c1 (configuration not stated) ?
LASV entry inh: inactive; FMDV inh: inactive

How did Cc1cc(NC(=O)c2ccc(S(=O)(=O)N(C)CC3CCCO3)cc2)no1 (configuration not stated) do in these assays?
LASV entry inh: inactive; Shiga toxin inh: inactive; Marburg entry inh: inconclusive; HCV inhibitor: inactive; FMDV inh: inactive; CHX counter: inactive

Results for CCOc1ccc(-n2c(-c3ccc(Br)cc3)c[n+]3c2CCCCC3)cc1 ?
LASV entry inh: inconclusive; Shiga toxin inh: inactive; Marburg entry inh: inconclusive; HCV inhibitor: inactive; FMDV inh: inconclusive; CHX counter: inactive

How did CCOC(=O)N1CCN(S(=O)(=O)c2ccc(C(=O)N(CCCN(C)C)c3nc4ccc(Cl)cc4s3)cc2)CC1 do in these assays?
Shiga toxin inh: inactive; HCV inhibitor: 11.2µM; FMDV inh: inactive; CHX counter: inactive

What do the screens show for `Cc1cc(-c2ccc(C)c(S(=O)(=O)Nc3cccc(C#N)c3)c2)on1`?
LASV entry inh: inactive; FMDV inh: inactive

What do the screens show for `CN(C)CCCNc1nc(-c2ccccc2)nc2ccccc12`?
LASV entry inh: inactive; Shiga toxin inh: inactive; Marburg entry inh: 13µM; HCV inhibitor: inactive; FMDV inh: inactive; CHX counter: inactive

Results for O=C(NNC1=NCCCCC1)Nc1cccc(Cl)c1 ?
LASV entry inh: inconclusive; Shiga toxin inh: inactive; Marburg entry inh: inconclusive; HCV inhibitor: inactive; FMDV inh: inactive; CHX counter: 12

What do the screens show for `CCOc1ccccc1NC1=CC(=O)CC(c2ccccc2)C1` (configuration not stated)?
LASV entry inh: inconclusive; Shiga toxin inh: inactive; Marburg entry inh: inconclusive; HCV inhibitor: inconclusive; FMDV inh: inactive; CHX counter: inactive

How did CC(C)c1ccc(N(C(=O)c2csnn2)C(C(=O)NC2CCCC2)c2cccnc2)cc1 (configuration not stated) do in these assays?
LASV entry inh: 1.6µM; Shiga toxin inh: inactive; Marburg entry inh: inactive; HCV inhibitor: inactive; FMDV inh: inactive; CHX counter: inactive

What do the screens show for `COC(=O)c1ccccc1Nc1ccnc(Cl)n1`?
LASV entry inh: inactive; Marburg entry inh: inactive; HCV inhibitor: inactive; FMDV inh: inactive

How did Cc1cccc(NC(=O)c2ccc(F)c(S(=O)(=O)NCc3ccc4c(c3)OCO4)c2)c1 do in these assays?
LASV entry inh: inactive; FMDV inh: inactive

What do the screens show for `O=C(NC1CCCCC1)c1cccc(OCc2ccccc2)c1`?
LASV entry inh: inactive; Shiga toxin inh: inactive; Marburg entry inh: inactive; HCV inhibitor: 14µM; FMDV inh: inactive; CHX counter: inactive
